# The full ranking holds about 16,000 sequences; the median of “rpm ratio (pull-down/input)” is about 0.5, and the highest 2% start at about 5.5. The sample as a whole holds a higher share of the highest values than the screen did.
# Target: T1, MBP-FoxP3dN (Mus musculus, UniProt Q99JB6 188-423)
# T1 sequence: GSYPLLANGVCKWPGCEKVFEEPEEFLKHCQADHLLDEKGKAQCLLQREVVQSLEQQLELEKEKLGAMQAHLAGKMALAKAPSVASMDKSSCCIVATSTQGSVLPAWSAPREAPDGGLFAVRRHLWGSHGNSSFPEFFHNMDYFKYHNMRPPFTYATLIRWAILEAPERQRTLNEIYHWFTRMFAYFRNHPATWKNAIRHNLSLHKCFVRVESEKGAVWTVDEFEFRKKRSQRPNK
# Experiment: PD-seq (MBP pull-down with sequencing); 20 mM Tris-HCl pH 7.5, 100 mM NaCl, 1.5 mM MgCl2, 0.4 uM protein, 0.1 uM dsDNA library, 30 min, room temperature, amylose pull-down; high values mean tight binding
# Settings: protein: recombinant; tags: His6-MBP; chain copies: 2; dsDNA, one strand shown
# How it was run: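 A fragment of mouse FoxP3 or FoxP1 without its N-terminus, carrying a His6-MBP tag and produced in E. coli, was combined at 0.4 µM with a 0.1 µM degenerate double-stranded DNA library filled in with Klenow. The mixture sat for 30 min at room temperature in Tris pH 7.5 buffer containing NaCl and MgCl2. Protein–DNA complexes were captured on amylose resin, washed three times, and the DNA was freed with proteinase K, barcoded by PCR and sequenced on Illumina. Binding is expressed as reads-per-million enrichment of pull-down over input, with replicates pooled.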
row,Sequence,binding signal
1,GATGATTGTTCTCCCAGCTGATGAATTTGCATTTTCGAGTAAACAAATTTTCCTAATCTTTCTGTTCAAGCGCCATCTAC,5.38 RPM ratio (pull-down/input)
2,GATGATTGTTCTCCCAGCTGATGAATTAATCTATTCGAGTAAACAAATTTTCCTAATCTTTCTGTTCAAGCGCCATCTAC,0.398 RPM ratio (pull-down/input)
3,GATGATTGTTCTCCCAGCTGATGAATTCACTAAATCGAGTAAACAAATTTTCCTAATCTTTCTGTTCAAGCGCCATCTAC,0.211 RPM ratio (pull-down/input)
4,GATGATTGTTCTCCCAGCTGATGAATTGCGCGTGTCGAGTAAACAAATTTTCCTAATCTTTCTGTTCAAGCGCCATCTAC,4.88 RPM ratio (pull-down/input)
5,GATGATTGTTCTCCCAGCTGATGAATTGTCTATTTCGAGTAAACAAATTTTCCTAATCTTTCTGTTCAAGCGCCATCTAC,1.18 RPM ratio (pull-down/input)
6,GATGATTGTTCTCCCAGCTGATGAATTTATTCTTTCGAGTAAACAAATTTTCCTAATCTTTCTGTTCAAGCGCCATCTAC,0.542 RPM ratio (pull-down/input)
7,GATGATTGTTCTCCCAGCTGATGAATTTACTGGCTCGAGTAAACAAATTTTCCTAATCTTTCTGTTCAAGCGCCATCTAC,0.472 RPM ratio (pull-down/input)
8,GATGATTGTTCTCCCAGCTGATGAATTCCCTCATTCGAGTAAACAAATTTTCCTAATCTTTCTGTTCAAGCGCCATCTAC,0.325 RPM ratio (pull-down/input)
9,GATGATTGTTCTCCCAGCTGATGAATTGCCCGAGTCGAGTAAACAAATTTTCCTAATCTTTCTGTTCAAGCGCCATCTAC,0.303 RPM ratio (pull-down/input)
10,GATGATTGTTCTCCCAGCTGATGAATTTGCCATGTCGAGTAAACAAATTTTCCTAATCTTTCTGTTCAAGCGCCATCTAC,1.45 RPM ratio (pull-down/input)
11,GATGATTGTTCTCCCAGCTGATGAATTAGTTGTCTCGAGTAAACAAATTTTCCTAATCTTTCTGTTCAAGCGCCATCTAC,5.87 RPM ratio (pull-down/input)
12,GATGATTGTTCTCCCAGCTGATGAATTTTCCTTCTCGAGTAAACAAATTTTCCTAATCTTTCTGTTCAAGCGCCATCTAC,0.258 RPM ratio (pull-down/input)
13,GATGATTGTTCTCCCAGCTGATGAATTGTCGTAGTCGAGTAAACAAATTTTCCTAATCTTTCTGTTCAAGCGCCATCTAC,0.56 RPM ratio (pull-down/input)
14,GATGATTGTTCTCCCAGCTGATGAATTTGCTGTGTCGAGTAAACAAATTTTCCTAATCTTTCTGTTCAAGCGCCATCTAC,6.29 RPM ratio (pull-down/input)
15,GATGATTGTTCTCCCAGCTGATGAATTTTGTCGATCGAGTAAACAAATTTTCCTAATCTTTCTGTTCAAGCGCCATCTAC,1.18 RPM ratio (pull-down/input)
16,GATGATTGTTCTCCCAGCTGATGAATTGTTGCATTCGAGTAAACAAATTTTCCTAATCTTTCTGTTCAAGCGCCATCTAC,7.63 RPM ratio (pull-down/input)
17,GATGATTGTTCTCCCAGCTGATGAATTCCTCGTATCGAGTAAACAAATTTTCCTAATCTTTCTGTTCAAGCGCCATCTAC,0.403 RPM ratio (pull-down/input)
18,GATGATTGTTCTCCCAGCTGATGAATTAACTTAGTCGAGTAAACAAATTTTCCTAATCTTTCTGTTCAAGCGCCATCTAC,0.295 RPM ratio (pull-down/input)
19,GATGATTGTTCTCCCAGCTGATGAATTATGCTGTTCGAGTAAACAAATTTTCCTAATCTTTCTGTTCAAGCGCCATCTAC,3.42 RPM ratio (pull-down/input)
20,GATGATTGTTCTCCCAGCTGATGAATTCGTTGCATCGAGTAAACAAATTTTCCTAATCTTTCTGTTCAAGCGCCATCTAC,2.22 RPM ratio (pull-down/input)
21,GATGATTGTTCTCCCAGCTGATGAATTCTTAAGTTCGAGTAAACAAATTTTCCTAATCTTTCTGTTCAAGCGCCATCTAC,0.237 RPM ratio (pull-down/input)

row,Sequence,binding signal
1,GATGATTGTTCTCCCAGCTGATGAATTGTAAACGTCGAGTAAACAAATTTTCCTAATCTTTCTGTTCAAGCGCCATCTAC,0.874 RPM ratio (pull-down/input)
2,GATGATTGTTCTCCCAGCTGATGAATTCCGCATGTCGAGTAAACAAATTTTCCTAATCTTTCTGTTCAAGCGCCATCTAC,5.82 RPM ratio (pull-down/input)
3,GATGATTGTTCTCCCAGCTGATGAATTGACACTCTCGAGTAAACAAATTTTCCTAATCTTTCTGTTCAAGCGCCATCTAC,0.6 RPM ratio (pull-down/input)
4,GATGATTGTTCTCCCAGCTGATGAATTGTGTGTTTCGAGTAAACAAATTTTCCTAATCTTTCTGTTCAAGCGCCATCTAC,4.97 RPM ratio (pull-down/input)
5,GATGATTGTTCTCCCAGCTGATGAATTTGTTTCTTCGAGTAAACAAATTTTCCTAATCTTTCTGTTCAAGCGCCATCTAC,6.78 RPM ratio (pull-down/input)
6,GATGATTGTTCTCCCAGCTGATGAATTGTATTTATCGAGTAAACAAATTTTCCTAATCTTTCTGTTCAAGCGCCATCTAC,6.83 RPM ratio (pull-down/input)
7,GATGATTGTTCTCCCAGCTGATGAATTTGGTTAGTCGAGTAAACAAATTTTCCTAATCTTTCTGTTCAAGCGCCATCTAC,2.03 RPM ratio (pull-down/input)
8,GATGATTGTTCTCCCAGCTGATGAATTAGAATAGTCGAGTAAACAAATTTTCCTAATCTTTCTGTTCAAGCGCCATCTAC,0.342 RPM ratio (pull-down/input)
9,GATGATTGTTCTCCCAGCTGATGAATTTATTTACTCGAGTAAACAAATTTTCCTAATCTTTCTGTTCAAGCGCCATCTAC,6.74 RPM ratio (pull-down/input)
10,GATGATTGTTCTCCCAGCTGATGAATTGTTTGCGTCGAGTAAACAAATTTTCCTAATCTTTCTGTTCAAGCGCCATCTAC,6.41 RPM ratio (pull-down/input)
11,GATGATTGTTCTCCCAGCTGATGAATTAAAGTGTTCGAGTAAACAAATTTTCCTAATCTTTCTGTTCAAGCGCCATCTAC,0.592 RPM ratio (pull-down/input)
12,GATGATTGTTCTCCCAGCTGATGAATTGGGCATCTCGAGTAAACAAATTTTCCTAATCTTTCTGTTCAAGCGCCATCTAC,6.41 RPM ratio (pull-down/input)
13,GATGATTGTTCTCCCAGCTGATGAATTTGAGCATTCGAGTAAACAAATTTTCCTAATCTTTCTGTTCAAGCGCCATCTAC,5.36 RPM ratio (pull-down/input)
14,GATGATTGTTCTCCCAGCTGATGAATTCTGCAGCTCGAGTAAACAAATTTTCCTAATCTTTCTGTTCAAGCGCCATCTAC,2.66 RPM ratio (pull-down/input)
15,GATGATTGTTCTCCCAGCTGATGAATTAAGCTGTTCGAGTAAACAAATTTTCCTAATCTTTCTGTTCAAGCGCCATCTAC,1.12 RPM ratio (pull-down/input)
16,GATGATTGTTCTCCCAGCTGATGAATTCCTCGCTTCGAGTAAACAAATTTTCCTAATCTTTCTGTTCAAGCGCCATCTAC,0.285 RPM ratio (pull-down/input)
17,GATGATTGTTCTCCCAGCTGATGAATTACTTGTTTCGAGTAAACAAATTTTCCTAATCTTTCTGTTCAAGCGCCATCTAC,0.804 RPM ratio (pull-down/input)
18,GATGATTGTTCTCCCAGCTGATGAATTGGATCCGTCGAGTAAACAAATTTTCCTAATCTTTCTGTTCAAGCGCCATCTAC,0.219 RPM ratio (pull-down/input)
19,GATGATTGTTCTCCCAGCTGATGAATTGTGCATGTCGAGTAAACAAATTTTCCTAATCTTTCTGTTCAAGCGCCATCTAC,7.05 RPM ratio (pull-down/input)
20,GATGATTGTTCTCCCAGCTGATGAATTCCGACGATCGAGTAAACAAATTTTCCTAATCTTTCTGTTCAAGCGCCATCTAC,0.285 RPM ratio (pull-down/input)
21,GATGATTGTTCTCCCAGCTGATGAATTCGAACACTCGAGTAAACAAATTTTCCTAATCTTTCTGTTCAAGCGCCATCTAC,0.457 RPM ratio (pull-down/input)

row,Sequence,binding signal
1,GATGATTGTTCTCCCAGCTGATGAATTCCGCGCCTCGAGTAAACAAATTTTCCTAATCTTTCTGTTCAAGCGCCATCTAC,1.68 RPM ratio (pull-down/input)
2,GATGATTGTTCTCCCAGCTGATGAATTTTTGCAATCGAGTAAACAAATTTTCCTAATCTTTCTGTTCAAGCGCCATCTAC,3.95 RPM ratio (pull-down/input)
3,GATGATTGTTCTCCCAGCTGATGAATTGAGTATATCGAGTAAACAAATTTTCCTAATCTTTCTGTTCAAGCGCCATCTAC,1.7 RPM ratio (pull-down/input)
4,GATGATTGTTCTCCCAGCTGATGAATTTGGTGGCTCGAGTAAACAAATTTTCCTAATCTTTCTGTTCAAGCGCCATCTAC,1.09 RPM ratio (pull-down/input)
5,GATGATTGTTCTCCCAGCTGATGAATTTGCCATCTCGAGTAAACAAATTTTCCTAATCTTTCTGTTCAAGCGCCATCTAC,2.56 RPM ratio (pull-down/input)
6,GATGATTGTTCTCCCAGCTGATGAATTAAAGTGCTCGAGTAAACAAATTTTCCTAATCTTTCTGTTCAAGCGCCATCTAC,0.358 RPM ratio (pull-down/input)
7,GATGATTGTTCTCCCAGCTGATGAATTTAGCATCTCGAGTAAACAAATTTTCCTAATCTTTCTGTTCAAGCGCCATCTAC,6.55 RPM ratio (pull-down/input)
8,GATGATTGTTCTCCCAGCTGATGAATTGATTATGTCGAGTAAACAAATTTTCCTAATCTTTCTGTTCAAGCGCCATCTAC,1.86 RPM ratio (pull-down/input)
9,GATGATTGTTCTCCCAGCTGATGAATTAGTTTTCTCGAGTAAACAAATTTTCCTAATCTTTCTGTTCAAGCGCCATCTAC,4.62 RPM ratio (pull-down/input)
10,GATGATTGTTCTCCCAGCTGATGAATTAATTATGTCGAGTAAACAAATTTTCCTAATCTTTCTGTTCAAGCGCCATCTAC,1.89 RPM ratio (pull-down/input)
11,GATGATTGTTCTCCCAGCTGATGAATTGTGATTGTCGAGTAAACAAATTTTCCTAATCTTTCTGTTCAAGCGCCATCTAC,4.91 RPM ratio (pull-down/input)
12,GATGATTGTTCTCCCAGCTGATGAATTGCCATTTTCGAGTAAACAAATTTTCCTAATCTTTCTGTTCAAGCGCCATCTAC,1.02 RPM ratio (pull-down/input)
13,GATGATTGTTCTCCCAGCTGATGAATTTTGTGTTTCGAGTAAACAAATTTTCCTAATCTTTCTGTTCAAGCGCCATCTAC,5.3 RPM ratio (pull-down/input)
14,GATGATTGTTCTCCCAGCTGATGAATTCGTATGCTCGAGTAAACAAATTTTCCTAATCTTTCTGTTCAAGCGCCATCTAC,2.01 RPM ratio (pull-down/input)
15,GATGATTGTTCTCCCAGCTGATGAATTGTTTCTTTCGAGTAAACAAATTTTCCTAATCTTTCTGTTCAAGCGCCATCTAC,1.93 RPM ratio (pull-down/input)
16,GATGATTGTTCTCCCAGCTGATGAATTCCCATTGTCGAGTAAACAAATTTTCCTAATCTTTCTGTTCAAGCGCCATCTAC,0.454 RPM ratio (pull-down/input)
17,GATGATTGTTCTCCCAGCTGATGAATTTCCCGTGTCGAGTAAACAAATTTTCCTAATCTTTCTGTTCAAGCGCCATCTAC,0.287 RPM ratio (pull-down/input)
18,GATGATTGTTCTCCCAGCTGATGAATTCAGTAACTCGAGTAAACAAATTTTCCTAATCTTTCTGTTCAAGCGCCATCTAC,1.34 RPM ratio (pull-down/input)
19,GATGATTGTTCTCCCAGCTGATGAATTGTATTGTTCGAGTAAACAAATTTTCCTAATCTTTCTGTTCAAGCGCCATCTAC,6.04 RPM ratio (pull-down/input)
20,GATGATTGTTCTCCCAGCTGATGAATTAAGCCTCTCGAGTAAACAAATTTTCCTAATCTTTCTGTTCAAGCGCCATCTAC,5.69 RPM ratio (pull-down/input)
21,GATGATTGTTCTCCCAGCTGATGAATTTCTATACTCGAGTAAACAAATTTTCCTAATCTTTCTGTTCAAGCGCCATCTAC,0.435 RPM ratio (pull-down/input)

# — article PMC12820563, “FoxP3 forms a head-to-head dimer in vivo and stabilizes its multimerization on adjacent microsatellites”
